According to PubChem BioAssay AID1159580 (chemical genetic matrix, 2015):
About 2,000 (36%) of roughly 5,500 compounds were called active. Not shown: some 18% with an inconclusive outcome. No stated cut-off is given here; in the data, active means normalized growth mostly below about 0.91 (no sharp cut-off); inconclusive means no clear call, values can overlap the other calls; inactive means mostly above about 0.92. Some of the results follow.

Assay: chemical genetic growth profiling, strain panel (AID 1159580);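 further: tested at 20 µM; growth read once vehicle control cultures reached saturation at 30 °C; 1 = growth at the plate median or of vehicle wells; lower values mean less growth of the strain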
Details: growth OD

Measured: normalized growth

CC(C)(S)[C@@H](N)C(=O)O
inactive: S. cerevisiae deletion strains, locus YJR043C, strain POL32, active compounds read low 1 | S. cerevisiae deletion strains, locus YJR066W, strain TOR1, active compounds read low 0.952 | S. cerevisiae deletion strains, locus YKL009W, strain mrt4, active compounds read low 0.988 | S. cerevisiae deletion strains, locus YKL068W, active compounds read low 0.995 | S. cerevisiae deletion strains, locus YKL085W, strain MDH1 (second series), active compounds read low 0.993 | S. cerevisiae deletion strains, locus YKL085W, strain MDH1, active compounds read low 0.993 | S. cerevisiae deletion strains, locus YKL160W, strain elf1, active compounds read low 1.03 | S. cerevisiae deletion strains, locus YKL190W, strain CNB1, active compounds read low 0.999 | S. cerevisiae deletion strains, locus YKR001C, strain vps1, active compounds read low 0.988 | S. cerevisiae deletion strains, locus YKR026C, strain gcn3, active compounds read low 0.994 | S. cerevisiae deletion strains, locus YKR091W, strain srl3, active compounds read low 1 | S. cerevisiae deletion strains, locus YLL001W, strain dnm1, active compounds read low 1.02 | S. cerevisiae deletion strains, locus YLL026W, active compounds read low 1.01 | S. cerevisiae deletion strains, locus YLL041C, strain sdh2, active compounds read low 1 | S. cerevisiae deletion strains, locus YLR027C, strain aat2, active compounds read low 0.995 | S. cerevisiae deletion strains, locus YLR039C, strain RIC1, active compounds read low 1.02 | S. cerevisiae deletion strains, locus YLR058C, strain SHM2, active compounds read low 1.01 | S. cerevisiae deletion strains, locus YLR102C, strain apc9, active compounds read low 0.992 | S. cerevisiae deletion strains, locus YLR113W, strain HOG1, active compounds read low 0.99 | S. cerevisiae deletion strains, locus YLR221C, strain rsa3, active compounds read low 1 | S. cerevisiae deletion strains, locus YLR258W, strain gsy2, active compounds read low 1 | S. cerevisiae deletion strains, locus YLR262C, strain YPT6 (second series), active compounds read low 1.02 | S. cerevisiae deletion strains, locus YLR262C, strain YPT6, active compounds read low 1 | S. cerevisiae deletion strains, locus YLR268W, strain sec22, active compounds read low 0.969 | S. cerevisiae deletion strains, locus YLR320W, strain mms22, active compounds read low 1.04 | S. cerevisiae deletion strains, locus YLR330W, strain CHS5, active compounds read low 1.01 | S. cerevisiae deletion strains, locus YLR342W, strain FKS1 (second series), active compounds read low 1.03 | S. cerevisiae deletion strains, locus YLR342W, strain FKS1, active compounds read low 1.01 | S. cerevisiae deletion strains, locus YLR357W, strain rsc2, active compounds read low 1 | S. cerevisiae deletion strains, locus YLR370C, strain arc18, active compounds read low 1 | S. cerevisiae deletion strains, locus YLR371W, strain rom2, active compounds read low 0.994 | S. cerevisiae deletion strains, locus YLR384C, strain iki3, active compounds read low 0.993 | S. cerevisiae deletion strains, locus YLR418C, strain cdc73, active compounds read low 0.98 | S. cerevisiae deletion strains, locus YML016C, strain PPZ1, active compounds read low 1.02 | S. cerevisiae deletion strains, locus YML032C, strain rad52, active compounds read low 0.991 | S. cerevisiae deletion strains, locus YML120C, strain ndi1, active compounds read low 0.998 | S. cerevisiae deletion strains, locus YML124C, strain tub3, active compounds read low 0.994 | S. cerevisiae deletion strains, locus YMR058W, strain fet3, active compounds read low 1.01 | S. cerevisiae deletion strains, locus YMR078C, strain ctf18, active compounds read low 0.988 | S. cerevisiae deletion strains, locus YMR125W, strain sto1, active compounds read low 1 | S. cerevisiae deletion strains, locus YMR129W, active compounds read low 0.996 | S. cerevisiae deletion strains, locus YMR205C, strain PFK2, active compounds read low 1.04 | S. cerevisiae deletion strains, locus YMR223W, strain ubp8, active compounds read low 0.999 | S. cerevisiae deletion strains, locus YMR231W, strain pep5, active compounds read low 0.999 | S. cerevisiae deletion strains, locus YMR307W, strain GAS1, active compounds read low 1.01 | S. cerevisiae deletion strains, locus YNL067W, strain RPL9B, active compounds read low 0.993 | S. cerevisiae deletion strains, locus YNL071W, strain lat1, active compounds read low 1 | S. cerevisiae deletion strains, locus YNL183C, strain NPR1, active compounds read low 0.964 | S. cerevisiae deletion strains, locus YNL209W, strain ssb2, active compounds read low 0.997 | S. cerevisiae deletion strains, locus YNL233W, strain BNI4, active compounds read low 1.02 | S. cerevisiae deletion strains, locus YNL248C, strain rpa49, active compounds read low 1 | S. cerevisiae deletion strains, locus YNL250W, strain rad50, active compounds read low 0.985 | S. cerevisiae deletion strains, locus YNL271C, strain bni1, active compounds read low 0.988 | S. cerevisiae deletion strains, locus YNL298W, strain CLA4, active compounds read low 0.991 | S. cerevisiae deletion strains, locus YNL307C, strain MCK1, active compounds read low 0.992 | S. cerevisiae deletion strains, locus YNL322C, strain KRE1 (second series), active compounds read low 1.01 | S. cerevisiae deletion strains, locus YNR049C, strain mso1, active compounds read low 0.997 | S. cerevisiae deletion strains, locus YNR052C, strain pop2, active compounds read low 0.988 | S. cerevisiae deletion strains, locus YOL006C, strain TOP1, active compounds read low 1.08 | S. cerevisiae deletion strains, locus YOL012C, strain htz1 0.654 | S. cerevisiae deletion strains, locus YOL147C, strain pex11, active compounds read low 0.984 | S. cerevisiae deletion strains, locus YOR001W, strain rrp6, active compounds read low 0.989 | S. cerevisiae deletion strains, locus YOR061W, strain CKA2, active compounds read low 1.01 | S. cerevisiae deletion strains, locus YOR069W, strain VPS5, active compounds read low 1 | S. cerevisiae deletion strains, locus YOR070C, strain gyp1, active compounds read low 1.01 | S. cerevisiae deletion strains, locus YOR080W, strain dia2, active compounds read low 1 | S. cerevisiae deletion strains, locus YOR083W, strain WHI5, active compounds read low 1.04 | S. cerevisiae deletion strains, locus YOR106W, strain vam3, active compounds read low 1.03 | S. cerevisiae deletion strains, locus YOR136W, strain idh2, active compounds read low 0.994 | S. cerevisiae deletion strains, locus YOR144C, strain elg1, active compounds read low 0.992 | S. cerevisiae deletion strains, locus YOR184W, strain ser1, active compounds read low 1.01 | S. cerevisiae deletion strains, locus YOR231W, strain MKK1, active compounds read low 1.01 | S. cerevisiae deletion strains, locus YOR265W, strain rbl2, active compounds read low 1 | S. cerevisiae deletion strains, locus YOR270C, strain vph1, active compounds read low 0.989 | S. cerevisiae deletion strains, locus YOR290C, strain snf2, active compounds read low 1.04 | S. cerevisiae deletion strains, locus YOR316C, strain cot1, active compounds read low 0.993 | S. cerevisiae deletion strains, locus YPL051W, strain arl3, active compounds read low 1.02 | S. cerevisiae deletion strains, locus YPL078C, strain atp4, active compounds read low 1.01 | S. cerevisiae deletion strains, locus YPL106C, strain sse1, active compounds read low 1.03 | S. cerevisiae deletion strains, locus YPL240C, strain hsp82, active compounds read low 0.988 | S. cerevisiae deletion strains, locus YPL241C, strain CIN2, active compounds read low 1.01 | S. cerevisiae deletion strains, locus YPL256C, strain CLN2, active compounds read low 0.986 | S. cerevisiae deletion strains, locus YPR119W, strain clb2, active compounds read low 1 | S. cerevisiae deletion strains, locus YPR141C, strain kar3, active compounds read low 0.993 | S. cerevisiae deletion strains, locus YPR163C, strain tif3, active compounds read low 0.991 | S. cerevisiae deletion strains, locus YPR167C, strain met16, active compounds read low 0.991 | S. cerevisiae deletion strains, strain wtn01, active compounds read low 0.976 | S. cerevisiae strains, strain wild type, active compounds read low 1.01
